# Structures can show the parent of a compound that is named as a salt.
# Columns and labels:
# Settings in all cases: incubation time: 27 h, anaerobic, 37 °C;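 for the amine columns active = adjusted P below 0.05 in both replicates with a change the same way and a mean fold change under 0.8 or over 1.25; inactive = the rest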
# [1] = test system: Clostridium sporogenes DSM 1664; experiment: growth (OD595) fold change vs plate DMSO controls (fold change (ratio)); higher = more growth
# Summary of the method: (§1)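 The 96-well mGAM cultures had been kept anaerobic for 27 h at 37 °C before being shaken and read at 595 nm. Blank subtraction, compound background correction with 20 µM compound solutions in water, and a calibration factor of 5 turned the readings into OD. Growth is given as the fold change versus the median of plate DMSO controls. Fold changes above 1.5 were set to NA, and the values are means of 2 biological replicates.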
# [2] = test system: Escherichia coli IAI1; experiment: as above
# Summary of the method: as §1
# [3] = test system: Klebsiella aerogenes DSM 30053; experiment: as above
# Summary of the method: as §1
# [4] = test system: Ruminococcus gnavus DSM 108212; experiment: as above
# Summary of the method: as §1
# [5] = test system: Klebsiella aerogenes DSM 30053; experiment: fold change of Histamine concentration vs plate DMSO controls (fold change (ratio)); higher = more amine produced, active = hit call of the paper (significant change in both replicates, either direction)
# Summary of the method: (§2)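 Amines were quantified by LC–triple-quadrupole MS in dynamic MRM mode against external calibration curves, with drift correction within each batch. The samples were whole anaerobic mGAM cultures of four gut bacterial strains, grown for 27 h at 37 °C in 80 µL wells and extracted with cold acetonitrile/methanol with 0.1% formic acid, then centrifuged. Values are reported as fold change over DMSO controls on the same plate. The mean of 2 biological replicates is given.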
# [6] = test system: Clostridium sporogenes DSM 1664; experiment: fold change of Tryptamine concentration vs plate DMSO controls (fold change (ratio)); higher = more amine produced, active = hit call of the paper (significant change in both replicates, either direction)
# Summary of the method: as §2
# [7] = test system: Ruminococcus gnavus DSM 108212; experiment: as above
# Summary of the method: as §2
# [8] = test system: Escherichia coli IAI1; experiment: fold change of Putrescine concentration vs plate DMSO controls (fold change (ratio)); higher = more amine produced, active = hit call of the paper (significant change in both replicates, either direction)
# Summary of the method: as §2
# [9] = test system: Klebsiella aerogenes DSM 30053; experiment: as above
# Summary of the method: as §2
# [10] = test system: Escherichia coli IAI1; experiment: fold change of Cadaverine concentration vs plate DMSO controls (fold change (ratio)); higher = more amine produced, active = hit call of the paper (significant change in both replicates, either direction)
# Summary of the method: as §2
# [11] = test system: Klebsiella aerogenes DSM 30053; experiment: as above
# Summary of the method: as §2
# [12] = test system: Ruminococcus gnavus DSM 108212; experiment: fold change of 2-Phenylethylamine concentration vs plate DMSO controls (fold change (ratio)); higher = more amine produced, active = hit call of the paper (significant change in both replicates, either direction)
# Summary of the method: as §2
Compound,growth [1],growth [2],growth [3],growth [4],fold change of Histamine concentration [5],fold change of Tryptamine concentration [6],fold change of Tryptamine concentration [7],fold change of Putrescine concentration [8],fold change of Putrescine concentration [9],fold change of Cadaverine concentration [10],fold change of Cadaverine concentration [11],fold change of 2-Phenylethylamine concentration [12]
Cc1ccccc1C(OCCN(C)C)c1ccccc1 (stereo not drawn) [Orphenadrine hydrochloride] (20 µM),0.998,1.02,0.938,1.09,0.902 (inactive),1.34 (inactive),1.07 (inactive),1.07 (inactive),0.895 (inactive),1.04 (inactive),1.03 (inactive),1.16 (inactive)
CN1CCc2cccc3c2[C@H]1Cc1ccc(O)c(O)c1-3 [R(-) Apomorphine hydrochloride hemihydrate] (20 µM),1.05,1.03,1.05,1.17,1.02 (inactive),0.988 (inactive),0.997 (inactive),0.98 (inactive),0.978 (inactive),1.04 (inactive),0.992 (inactive),1.01 (inactive)
CC(=O)O[C@]1(C(C)=O)CC[C@H]2[C@@H]3C=C(Cl)C4=CC(=O)[C@@H]5C[C@@H]5[C@]4(C)[C@H]3CC[C@@]21C [Cyproterone acetate] (20 µM),1.17,0.908,0.894,0.639,0.982 (inactive),0.986 (inactive),0.938 (inactive),1.02 (inactive),1 (inactive),0.999 (inactive),0.996 (inactive),0.927 (inactive)
N=C(N)NCC1COC2(CCCCC2)O1 (stereo not drawn) [Guanadrel sulfate] (20 µM),0.98,0.972,0.986,1.16,1.04 (inactive),1 (inactive),1.04 (inactive),0.993 (inactive),1.04 (inactive),0.99 (inactive),1 (inactive),1.06 (inactive)
CCC(C)n1ncn(-c2ccc(N3CCN(c4ccc(OCC5COC(Cn6cncn6)(c6ccc(Cl)cc6Cl)O5)cc4)CC3)cc2)c1=O (stereo not drawn) [Itraconazole] (20 µM),1.03,0.985,1.03,0.531,1.13 (inactive),1.02 (inactive),1.05 (inactive),1.01 (inactive),1.03 (inactive),1 (inactive),0.995 (inactive),0.997 (inactive)
C[C@@H]1CCC[C@H](C)N1NC(=O)c1ccc(Cl)c(S(N)(=O)=O)c1 [Clopamide] (20 µM),1.09,0.983,0.983,1.04,1.07 (inactive),1.07 (inactive),1.02 (inactive),0.989 (inactive),1.03 (inactive),1 (inactive),1.01 (inactive),1.03 (inactive)
CN1C(C(=O)Nc2ccccn2)=C(O)c2sccc2S1(=O)=O [Tenoxicam] (20 µM),1.03,1.04,0.975,1.18,1.07 (inactive),1.01 (inactive),1.01 (inactive),1.05 (inactive),1.01 (inactive),1.01 (inactive),0.977 (inactive),0.959 (inactive)
Cc1cc(NC(=O)C2=C(O)c3ccccc3S(=O)(=O)N2C)no1 [Isoxicam] (20 µM),1.11,1.05,0.997,1.02,0.996 (inactive),1.02 (inactive),1.02 (inactive),1.03 (inactive),1.01 (inactive),0.969 (inactive),0.994 (inactive),0.947 (inactive)
CN1CCC(=C2c3ccccc3Sc3ccccc32)CC1 [Pimethixene maleate] (20 µM),1.13,0.985,0.967,1.26,1.02 (inactive),1.01 (inactive),0.87 (inactive),0.974 (inactive),0.991 (inactive),1.02 (inactive),0.993 (inactive),0.865 (inactive)
Cc1ccccc1N1C(=O)c2cc(S(N)(=O)=O)c(Cl)cc2NC1C (stereo not drawn) [Metolazone] (20 µM),1.14,0.984,1.02,1.07,1.04 (inactive),0.993 (inactive),1.03 (inactive),1.02 (inactive),0.995 (inactive),0.977 (inactive),0.993 (inactive),1.04 (inactive)
C[C@@H](O)[C@H]1C(=O)N2C(C(=O)O)=C(S[C@@H]3CN[C@H](CNS(N)(=O)=O)C3)[C@H](C)[C@H]12 [Doripenem monohydrate] (20 µM),0,0.00243,0.281,0.0314,0.193 (active),0.0168 (active),0.0858 (active),0.954 (inactive),0.467 (active),2.1 (active),1.08 (inactive),0.0567 (active)
CO/N=C(\C(=O)N[C@@H]1C(=O)N2C(C(=O)[O-])=C(C[n+]3ccn4ncccc43)CS[C@H]12)c1nsc(N)n1 [Cefozopran hydrochloride] (20 µM),0,0.102,0.153,0.0221,1.35 (active),0.0264 (active),0.0903 (active),2.2 (active),0.898 (inactive),2 (active),1.05 (inactive),0.0687 (active)
CC(C)n1c(/C=C/C(O)CC(O)CC(=O)O)c(-c2ccc(F)cc2)c2ccccc21 (stereo not drawn) [Fluvastatin sodium salt] (20 µM),0.95,0.995,0.987,0.918,0.914 (inactive),0.881 (inactive),1.04 (inactive),1.02 (inactive),1.05 (inactive),1.07 (inactive),1.03 (inactive),0.984 (inactive)
N#Cc1ccc(C(c2ccc(C#N)cc2)n2cncn2)cc1 [Letrozole] (20 µM),1.05,1.02,0.996,1.12,1.07 (inactive),0.988 (inactive),1.01 (inactive),1.03 (inactive),1.01 (inactive),0.964 (inactive),0.992 (inactive),1.02 (inactive)
